Experimental data taken from PubChem BioAssay AID765 (NMMLSC, 2007).
The source made the active and inactive calls. Cut-off read from the data, not from the text of the source: active = inhibition above about 31%; inactive = the rest.

target: N-formyl peptide receptor 2 (Homo sapiens) (UniProt P25090); assay: human FPR2 ligand displacement single-point screen – cell-based, flow cytometry, single concentration (AID 765); conditions: FPRL1-expressing cells, fluorescent ligand binding inhibition, stronger effect = higher value; at 5.1 µM unless noted
Sequence (P25090 whole entry, looked up): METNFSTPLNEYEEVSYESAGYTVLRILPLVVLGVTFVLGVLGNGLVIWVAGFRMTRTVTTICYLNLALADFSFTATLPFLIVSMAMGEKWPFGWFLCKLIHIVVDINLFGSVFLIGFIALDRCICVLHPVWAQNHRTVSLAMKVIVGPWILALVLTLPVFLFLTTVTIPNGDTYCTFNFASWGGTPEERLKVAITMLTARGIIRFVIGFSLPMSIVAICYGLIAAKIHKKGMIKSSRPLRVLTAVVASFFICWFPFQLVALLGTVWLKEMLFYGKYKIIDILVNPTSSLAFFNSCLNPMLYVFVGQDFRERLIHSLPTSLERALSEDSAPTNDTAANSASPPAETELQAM

Row | Compound | inhibition
1 | Clc1ccccc1N1CCN(c2nc(-c3ccccc3)c3cc(Br)ccc3n2)CC1 | 5.1% [at 4.6 µM] (inactive)
2 | O=C(N1CCN(c2nc(-c3ccccc3)c3ccccc3n2)CC1)C(F)(F)F | 24.8% [at 5.8 µM] (inactive)
3 | COc1cccc(-c2cc(C(F)(F)F)nc(N3CCN(C(c4ccccc4)c4ccccc4)CC3)n2)c1 | -3.9% [at 4.4 µM] (inactive)
4 | Cc1ccc(-c2cc(C(F)F)nc(N3CCN(c4cccc(Cl)c4)CC3)n2)cc1 | -3.5% [at 5.4 µM] (inactive)
5 | COc1cccc(C(=O)Nc2cc(-c3cn4cccnc4n3)ccc2OC)c1 | 12.2% [at 5.9 µM] (inactive)
6 | O=C(O)CC1(CC(=O)N2CCN(c3nc(-c4ccccc4Cl)c4cc(Br)ccc4n3)CC2)CCCC1 | -5.2% [at 3.9 µM] (inactive)
7 | COc1ccc(-c2cn3cccnc3n2)cc1NC(=O)C(C)Oc1ccccc1 (stereo unspecified) | -8.6% [at 5.7 µM] (inactive)
8 | CCOC(=O)N1CCN(c2nc(-c3ccccc3)c3cc(C)ccc3n2)CC1 | 3.4% [at 5.9 µM] (inactive)
9 | CCCC(=O)Nc1cccc(-c2cn3cccnc3n2)c1 | -2.8% [at 7.9 µM] (inactive)
10 | O=C(c1ccccc1Cl)N1CCN(c2nc(-c3ccccc3)c3cc(Cl)ccc3n2)CC1 | 4.5% [at 4.8 µM] (inactive)
11 | COc1ccc(-c2cn3cccnc3n2)cc1NC(=O)c1ccc(OC)c(OC)c1 | -6% [at 5.5 µM] (inactive)
12 | O=C(O)CCC(=O)N1CCN(c2nc(-c3ccccc3)c3ccccc3n2)CC1 | -3.2% [at 5.7 µM] (inactive)
13 | Fc1ccc(-c2cc(C(F)(F)F)nc(N3CCN(C(c4ccccc4)c4ccccc4)CC3)n2)cc1 | -9.4% [at 4.5 µM] (inactive)
14 | Cc1ccc2nc(N3CCN(C(=O)CCC(=O)O)CC3)nc(-c3ccccc3)c2c1 | 6.9% [at 5.5 µM] (inactive)
15 | COc1ccc(-c2cn3cccnc3n2)cc1NC(=O)CCc1ccccc1 | 16% [at 6 µM] (inactive)
16 | O=C(N1CCN(c2nc(-c3ccccc3)c3cc([N+](=O)[O-])ccc3n2)CC1)C(F)(F)F | -4.2% [at 5.2 µM] (inactive)
17 | COc1ccc(-c2cn3cccnc3n2)cc1NC(=O)C1CC1 | 71.5% [at 7.2 µM] (active)
18 | COc1ccc(-c2cn3cccnc3n2)cc1NC(=O)c1ccccc1Br | 3.2% [at 5.3 µM] (inactive)

Row | Compound | inhibition
19 | COc1ccc(-c2cn3cccnc3n2)cc1NC(=O)C1CCCC1 | 34.6% [at 6.6 µM] (active)
20 | COc1ccc(-c2cn3cccnc3n2)cc1NC(=O)c1c(-c2ccccc2Cl)noc1C | 13.3% [at 4.8 µM] (inactive)
21 | O=C(O)CCC(=O)N1CCN(c2nc(-c3ccccc3)c3cc(Br)ccc3n2)CC1 | -3.9% [at 4.7 µM] (inactive)
22 | COc1ccc(-c2cc(C(F)(F)F)nc(N3CCN(c4ccccc4)CC3)n2)cc1OC | -5% [at 5 µM] (inactive)
23 | O=C(C1CCCCC1)N1CCN(c2nc(-c3ccccc3Cl)c3cc(Br)ccc3n2)CC1 | -6.3% [at 4.3 µM] (inactive)
24 | CC1(C)CC(=O)c2cnc(N3CCN(Cc4ccc5c(c4)OCO5)CC3)nc2C1 | -3.3% [at 5.6 µM] (inactive)
25 | COc1ccc(-c2cn3cccnc3n2)cc1NC(=O)c1cccc(Cl)c1 | 25.4% [at 5.9 µM] (inactive)
26 | O=C(c1ccccc1)N1CCN(c2nc(-c3ccccc3)c3cc([N+](=O)[O-])ccc3n2)CC1 | 18.8% (inactive)
27 | COc1ccc(-c2cn3cccnc3n2)cc1NC(=O)C(C)C | 25.1% [at 7.2 µM] (inactive)
28 | Cc1ccc(-c2cc(C(F)F)nc(N3CCN(Cc4ccccc4)CC3)n2)cc1 | -4.2% [at 5.6 µM] (inactive)
29 | CCOC(=O)N1CCN(c2nc(-c3ccc(C)cc3)cc(C(F)F)n2)CC1 | 1% [at 5.9 µM] (inactive)
30 | COc1ccc(-c2cn3cccnc3n2)cc1NC(=O)c1cccc(Br)c1 | 0.7% [at 5.3 µM] (inactive)
31 | COc1ccc(-c2cn3cccnc3n2)cc1NC(=O)c1ccccc1Cl | 19% [at 5.9 µM] (inactive)
32 | COc1ccc(-c2cn3cccnc3n2)cc1NC(=O)c1ccccc1F | 0.8% [at 6.1 µM] (inactive)
33 | COc1ccccc1N1CCN(c2nc(-c3ccc(F)cc3)cc(C(F)(F)F)n2)CC1 | -8.4% (inactive)
34 | COc1ccccc1-c1cc(C(F)(F)F)nc(N2CCN(Cc3ccccc3)CC2)n1 | 14.1% [at 5.2 µM] (inactive)
35 | O=C(c1cccc(F)c1)N1CCN(c2nc(-c3ccc(F)cc3)cc(C(F)(F)F)n2)CC1 | 2.3% [at 5 µM] (inactive)
36 | COc1ccc(-c2cn3cccnc3n2)cc1NC(=O)CCCc1ccccc1 | -8.7% [at 5.8 µM] (inactive)
